High-throughput results from PubChem.
Hits are enriched below; roughly 2.8% of the tested compounds scored in any of these assays.
SKKanGAS inh – SKKanGAS growth inhibition. S. pyogenes SKKanGAS, kanamycin growth, BacTiter-Glo, 6 h. inhibition, % at 7.5 µM. 300,000 tested, 1.3% active;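 active = mean replicate score, as percent of positive control median, at least 50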;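 also: strain carries kanamycin resistance gene driven by streptokinase promoter and grows in 40 µg/ml kanamycin; loss of luminescence reflects streptokinase promoter inhibition or plain growth inhibition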
PP1 counter – PP1-alpha (human) inhibition in PP5 counter-screen; 320,000 tested, 0.9% active; purified PP1alpha, OMFP fluorescence; AID 2235; inhibition, % at 6.7 µM;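 active = inhibition above the mean inhibition of all tested compounds plus 3 SD, computed separately for each screening campaign, cut at about 15% in these data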
Granule exo inh – lytic granule exocytosis inhibition; TALL-104 LAMP-1 surface exposure, flow cytometry; cells stimulated with thapsigargin and PMA; inhibition, % at 10 µM; 360,000 tested, 0.66% active; AID 651702;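 active = inhibition above about 55%, limit read from the data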
IDE inh – inhibitors of human insulin-degrading enzyme in cells; HEK cells, FAbetaB cleavage, fluorescence polarization; inhibition, % at 5.59 µM; 320,000 tested, 0.41% active; AID 434962;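 active = percent inhibition above the average of all tested compounds plus 3 SD, set per screening campaign, cut at about 16% in these data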;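 also: IDE supplied by intact live HEK cells; FP after avidin binding of uncleaved biotin substrate so inhibition keeps polarization high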
Target sequence (P14735 whole entry, looked up): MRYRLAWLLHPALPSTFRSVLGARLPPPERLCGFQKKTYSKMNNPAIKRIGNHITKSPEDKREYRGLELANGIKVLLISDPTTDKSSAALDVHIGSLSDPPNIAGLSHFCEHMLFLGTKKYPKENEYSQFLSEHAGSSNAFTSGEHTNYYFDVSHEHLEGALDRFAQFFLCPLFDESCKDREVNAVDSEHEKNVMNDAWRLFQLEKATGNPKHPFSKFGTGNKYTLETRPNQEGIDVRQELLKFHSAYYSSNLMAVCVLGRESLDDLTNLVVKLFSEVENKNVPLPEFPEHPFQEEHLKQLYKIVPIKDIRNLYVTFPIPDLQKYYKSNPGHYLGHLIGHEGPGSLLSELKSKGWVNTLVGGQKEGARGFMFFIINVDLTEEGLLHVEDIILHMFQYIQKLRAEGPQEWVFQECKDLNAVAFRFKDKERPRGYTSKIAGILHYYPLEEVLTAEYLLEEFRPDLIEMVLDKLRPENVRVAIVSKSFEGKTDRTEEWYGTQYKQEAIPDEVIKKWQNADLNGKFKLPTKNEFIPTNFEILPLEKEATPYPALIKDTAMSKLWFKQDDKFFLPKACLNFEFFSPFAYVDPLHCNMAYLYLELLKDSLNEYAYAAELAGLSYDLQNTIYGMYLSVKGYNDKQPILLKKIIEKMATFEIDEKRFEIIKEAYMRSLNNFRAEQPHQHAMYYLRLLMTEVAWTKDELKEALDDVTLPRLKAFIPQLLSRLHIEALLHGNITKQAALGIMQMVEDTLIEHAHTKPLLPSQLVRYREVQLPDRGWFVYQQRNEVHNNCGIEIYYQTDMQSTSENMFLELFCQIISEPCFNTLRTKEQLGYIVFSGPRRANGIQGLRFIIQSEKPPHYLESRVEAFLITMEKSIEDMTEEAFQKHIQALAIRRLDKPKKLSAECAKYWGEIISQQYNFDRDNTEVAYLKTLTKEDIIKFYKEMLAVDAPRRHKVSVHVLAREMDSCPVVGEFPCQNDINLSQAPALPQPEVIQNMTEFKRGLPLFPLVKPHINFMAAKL
IDE act – IDE (human) activation, cell-based; P14735; HEK cells, FAbeta-B cleavage, fluorescence polarization; 0% vehicle, 100% cell-free pure enzyme wells; activation, % at 5.96 µM; 340,000 tested, 0.073% active; AID 493087;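 active = activation above the mean of all tested compounds plus 3 SD, set per screening campaign, cut at about 17% in these data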
PP5 primary – PP5 (human) phosphatase inhibition; P53041; purified PP5c, OMFP substrate fluorescence; inhibition, % at 6.7 µM; 320,000 tested, 0.18% active; AID 1987;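 active = inhibition above the campaign's mean inhibition across all tested compounds plus 3 SD, cut at about 9.5% in these data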
IDE cell inh cf – cellular human IDE inhibition, confirmation; inhibition, % at 5.59 µM; 1,200 tested, 51% active; shares compounds with IDE inh; HEK cells, FAbetaB cleavage, fluorescence polarization; AID 435028;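 active = mean inhibition across triplicate wells above the cutoff set by the earlier primary insulin-degrading enzyme screen, cut at about 16% in these data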
HEK293 tox – kills HEK cells in IDE inhibitor counter-screen. shares compounds with IDE inh. HEK293 cytotoxicity, ATP luminescence. inhibition, % at 5.59 µM. 1,200 tested, 28% active. AID 449730; in the data active = inhibition above about 22%
FP fluor counter – fluorescence interference counter-screen for IDE inhibitors; shares compounds with IDE inh; FP counterscreen for fluorescent artifacts, IDE probe project; IC50, µM; 30 tested, under 10 active; call rule not given here
Numbers stand for hits; - = inactive; ? = inconclusive; . = no result given.

SMILES | SKKanGAS inh | PP1 counter | Granule exo inh | IDE inh | IDE act | PP5 primary | IDE cell inh cf | HEK293 tox | others
Cc1ccc(C)c(-c2nnc(NC(=O)c3ccco3)o2)c1 | - | - | - | - | - | - | . | .
Clc1cccc(-c2nnc(SCc3nc4ccccc4[nH]3)n2Cc2ccco2)c1 | - | - | - | 71 | - | - | 50 | - | FP fluor counter=-
CS(=O)(=O)Nc1nc2n(n1)C(c1ccccc1)C=C(c1ccc(Br)cc1)N2 (stereo not given) | - | - | - | 63.1 | - | - | 79.3 | -
Clc1cccc(-c2nnc(SCc3nc4ccccc4[nH]3)n2-c2ccccc2)c1 | . | . | . | . | . | . | . | . | FP fluor counter=-
COc1ccc(C(=O)/C=C2\Sc3ccccc3N2C)cc1 | - | - | - | - | . | - | . | .
COc1cccc2sc(Nc3nc(-c4ccncc4)cs3)nc12 | - | - | - | 17 | - | - | - | 61
Cc1ccc(S(=O)(=O)Nc2cc(C(C(=O)OC(C)C)C(=O)C(F)(F)F)c(O)c3ccccc23)c(C)c1 (stereo not given) | - | - | - | 21.5 | - | - | - | -
CCOC(=O)C1CCCN(CCC(=O)Nc2ccc(Br)c(C)c2)C1 (stereo not given) | - | . | - | . | - | . | . | .
CCCCCCN1C=CC=C/C1=C\C=C(C#N)C#N | - | - | - | 25 | . | - | 35 | -
COc1cc(/C=C2/SC(=S)N(Cc3ccccc3)C2=O)ccc1O | 65.6 | - | - | 115.4 | - | - | 138.7 | -
CC(=O)c1cccc(NCC(=O)Nc2cc(S(=O)(=O)N3CCCCC3)ccc2C)c1 | - | - | - | - | - | - | . | .
O=C(OCCN1C(=O)c2cccc3c(N4CCOCC4)ccc(c23)C1=O)c1ccc(Cl)cc1Cl | - | - | - | 49 | - | - | 48 | 61
CCOC(=O)c1n[nH]n2c1nc(=O)c1ccccc12 | - | . | - | . | - | . | . | .
CCCCCc1ccc(OCCCC[n+]2ccccc2)c(CCCCC)c1 | ? | - | - | - | - | - | . | .
COc1cc(/C=C(\C#N)c2nc3ccccc3o2)ccc1O | - | - | - | 87.6 | - | - | 83.9 | -
Cc1c(CCC(=O)NCC(=O)NCC(=O)O)c(=O)oc2cc3oc4c(c3cc12)CCCC4 | - | - | - | 23.6 | - | - | - | -
O=C(NC1CCN(Cc2ccccc2)CC1)c1ccccc1 | - | - | - | - | - | - | . | .
CCCc1cc(=O)oc2cc(C)cc(OC(C)C(=O)NCCCn3ccnc3)c12 (stereo not given) | - | - | - | - | - | - | . | .
COc1cc(OC)cc(C(=O)Nc2cccc(NC(=O)c3cc(OC)cc(OC)c3)n2)c1 | - | - | - | 16.9 | - | - | - | -
CN(Cc1ccccc1)C(=O)COC(=O)CCC(=O)c1ccc(F)cc1 | . | . | - | - | - | . | . | .
COc1ccc(/C=C/C(=O)c2c(O)cc(C)oc2=O)c(OC)c1 | - | - | - | 19.9 | - | - | - | -
O=c1cc(CNc2cc(Cl)ccc2Cl)nc2sccn12 | - | - | - | 17 | - | - | - | -
Cc1nn(C(C)C(=O)NCCCN2CCCC2)c(=O)c2nn(-c3ccccc3)c(C)c12 (stereo not given) | - | - | - | - | - | - | . | .
N#C/C(=C\c1ccc(N2CCCCC2)o1)C(N)=O | - | - | - | 32 | - | - | 50 | -
COc1cc(-c2coc3c(C(=O)NCc4ccc(N(C)C)cc4)cccc23)ccc1O | . | . | - | . | . | . | . | .
SMILES | SKKanGAS inh | PP1 counter | Granule exo inh | IDE inh | IDE act | PP5 primary | IDE cell inh cf | HEK293 tox | others
CCCCC(CC)CO (stereo not given) | . | . | - | - | - | . | . | .
Cc1noc(C)c1-c1ccc(C(=O)NCc2cccnc2)c2occc12 | . | . | - | . | . | . | . | .
CCNc1nnc(CSc2nc3ccccc3s2)s1 | - | - | - | 17 | - | - | - | -
COc1cc(/C=C(\NC(=O)c2cc(OC)c(OC)c(OC)c2)C(=O)NC(C(=O)O)c2ccccc2)cc(OC)c1OC (stereo not given) | - | - | - | - | - | - | . | .
COc1ccc(O)c(C(=O)CC(=O)c2ccc(F)cc2)c1 | - | - | - | - | - | - | . | .
CCC(=O)NC(c1ccco1)c1cc(Cl)c2ccccc2c1O (stereo not given) | . | - | - | 16.2 | - | - | - | -
CN(C)c1ccc(/C=C2\Oc3ccc(C#Cc4cccc(N)c4)cc3C2=O)cc1 | . | . | - | 43.8 | - | . | 49.0 | -
CCOC(=O)C1=C(CSc2nc(C)cc(C)c2C#N)OC(N)=C(C#N)C1c1cccs1 (stereo not given) | . | - | . | 23 | . | - | - | -
O=C(OCCN1C(=O)c2cccc3c(N4CCOCC4)ccc(c23)C1=O)c1ccccc1Cl | - | - | - | 113 | - | - | 96 | 50
Cc1cc(/C=C2\SC(=S)N(C)C2=O)c(C)n1-c1ccccc1O | 88.4 | - | - | 27.1 | - | - | 29.0 | 47.4
CCCN1CCc2c(sc(NC(=O)c3ccc(S(=O)(=O)N(C)c4ccccc4)cc3)c2C(N)=O)C1 | - | - | - | 16.2 | - | - | - | 26.1
CCSc1nc(N)c(C#N)c(-c2ccccc2Cl)c1C#N | - | - | - | - | - | - | . | .
CCCNC(=O)C1(C)CCCN(C(=O)c2cccc(C#N)c2)C1 (stereo not given) | . | . | - | . | . | . | . | .
CC(=O)Nc1ccc(S(=O)(=O)N(Cc2cccnc2)Cc2cc3ccc(C)cc3[nH]c2=O)cc1 | - | - | - | - | - | - | . | .
Nc1nc(-c2ccccc2)ns1 | . | . | - | . | - | . | . | .
CCCCNC(=O)C(NC(=O)c1cccnc1)C(=O)c1ccccc1 (stereo not given) | . | . | - | . | . | . | . | .
COc1ccc(C(=O)/C=C/c2cc(OC)c(O)c(OC)c2)c(F)c1 | - | - | - | 52 | - | - | 87 | 43
Cc1nc(C)c(-c2csc(Nc3ccc(N)cc3)n2)s1 | - | - | - | - | - | - | . | .
Fc1ccccc1N1CCN(C2CCCN(Cc3cccc(C(F)(F)F)c3)C2)CC1 (stereo not given) | - | - | - | - | - | - | . | .
NS(=O)(=O)c1ccc(N/N=C/c2cn(-c3ccccc3)nc2-c2cccs2)cc1 | - | - | - | - | - | - | . | .
Cc1ccc2nc(N3CCN(Cc4nnnn4Cc4ccccc4)CC3)c(C#N)cc2c1 | - | - | - | 21 | - | - | - | -
O=C(c1ccc2c3c(cccc13)CC2)C1CCCN(Cc2cccnc2)C1 (stereo not given) | - | - | - | - | - | - | . | .
O=C(N/N=C/c1ccc(OC(=O)c2ccc([N+](=O)[O-])cc2)cc1)c1cccnc1 | - | - | - | - | - | - | . | .
Cc1nnc(SCC(=O)Nc2cccc(S(=O)(=O)NC3=NCCCCC3)c2)n1Cc1ccccc1 | - | - | - | - | - | - | . | .
CC(=O)N(c1ccc2oc(=O)sc2c1)S(=O)(=O)c1ccccc1 | - | - | - | 23 | - | - | - | -
CCOC(=O)/C(C#N)=C\C=C1C=CN(C)C=C1 | - | - | - | 52 | - | - | 38 | -
Cc1ccc2c(c1)c1ncnc(N3CCOCC3)c1n2C | - | - | - | 17 | - | - | - | -
